Reference: PubChem BioAssay (EPA / NIEHS)
Inconclusive results are not listed. The source made the active and inactive calls. The calls were made as follows, unless noted: active = hit-call score of the fitted dose curve at least 0.9, where 1 is the maximum; inconclusive = response in the unintended direction; inactive = score below 0.9.

What was measured:
[1] = biological target: Glucocorticoid receptor (Homo sapiens) (UniProt P04150); experiment: ATG_GR_TRANS: Attagene TRANS-FACTORIAL HepG2 Assay for human Glucocorticoid Receptor (GR) (AID 2282978); conditions: HepG2 Attagene TRANS GR reporter, mRNA transcription;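 also: activators score as hits since higher reporter transcript over DMSO is fitted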
Chain of Glucocorticoid receptor (Homo sapiens) (P04150 whole entry, looked up, the tested form may be a part): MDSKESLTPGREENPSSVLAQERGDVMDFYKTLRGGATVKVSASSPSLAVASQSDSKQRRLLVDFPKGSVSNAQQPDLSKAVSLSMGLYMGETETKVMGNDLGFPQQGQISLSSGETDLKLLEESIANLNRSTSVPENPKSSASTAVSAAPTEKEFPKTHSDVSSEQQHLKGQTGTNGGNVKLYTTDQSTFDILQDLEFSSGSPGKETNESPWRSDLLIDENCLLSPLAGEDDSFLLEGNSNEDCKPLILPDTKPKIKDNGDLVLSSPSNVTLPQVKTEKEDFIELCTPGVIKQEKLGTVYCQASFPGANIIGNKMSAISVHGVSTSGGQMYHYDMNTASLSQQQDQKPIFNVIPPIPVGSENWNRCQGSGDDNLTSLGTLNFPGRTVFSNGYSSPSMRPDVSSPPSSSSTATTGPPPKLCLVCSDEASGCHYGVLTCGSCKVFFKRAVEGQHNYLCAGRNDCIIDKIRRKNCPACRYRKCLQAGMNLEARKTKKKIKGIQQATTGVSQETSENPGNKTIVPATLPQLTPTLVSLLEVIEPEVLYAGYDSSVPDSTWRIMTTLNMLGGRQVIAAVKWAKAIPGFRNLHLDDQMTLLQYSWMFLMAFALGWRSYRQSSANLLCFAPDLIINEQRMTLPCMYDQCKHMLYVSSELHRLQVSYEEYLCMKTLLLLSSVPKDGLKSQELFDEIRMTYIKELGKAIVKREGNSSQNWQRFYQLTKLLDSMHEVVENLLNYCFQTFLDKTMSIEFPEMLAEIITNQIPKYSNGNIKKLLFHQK
In short: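 HepG2 cells transiently transfected with multiplexed reporter units in which chimeric NR-GAL4 proteins drive GAL4-UAS reporters; 24 h compound exposure. Reporter mRNA measured by RT-PCR, 6-FAM labelling, HpaI digestion and capillary electrophoresis; gain-of-signal fitted versus DMSO.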

[2] = biological target: Oxysterols receptor LXR-beta (Homo sapiens) (UniProt P55055); experiment: ATG_LXRb_TRANS: Attagene TRANS-FACTORIAL HepG2 Assay for human Liver X Receptor beta (LXRb) (AID 2282981); conditions: HepG2 Attagene TRANS GAL4-LXRb reporter, mRNA
Chain of Oxysterols receptor LXR-beta (Homo sapiens) (P55055 whole entry, looked up, the tested form may be a part): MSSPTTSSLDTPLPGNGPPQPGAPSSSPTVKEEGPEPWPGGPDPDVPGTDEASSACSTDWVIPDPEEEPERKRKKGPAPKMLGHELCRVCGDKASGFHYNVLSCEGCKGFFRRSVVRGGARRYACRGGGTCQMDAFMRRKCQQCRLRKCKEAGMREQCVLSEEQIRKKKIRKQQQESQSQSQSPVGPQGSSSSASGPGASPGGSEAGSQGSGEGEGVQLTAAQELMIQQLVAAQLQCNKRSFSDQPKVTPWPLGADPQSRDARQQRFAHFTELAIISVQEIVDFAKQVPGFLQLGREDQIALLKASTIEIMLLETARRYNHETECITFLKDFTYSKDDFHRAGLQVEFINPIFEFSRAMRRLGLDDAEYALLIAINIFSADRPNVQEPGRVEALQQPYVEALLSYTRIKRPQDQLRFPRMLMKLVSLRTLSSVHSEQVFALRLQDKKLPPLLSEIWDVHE
In short: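 Gain-of-signal mRNA reporter endpoint, DMSO as negative control. Transiently transfected HepG2 cells carrying the NR-Gal4 chimera and GAL4-UAS reporter units were treated 24 h; transcripts quantified by RT-PCR and capillary electrophoresis fluorescence.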

[3] = biological target: Hepatocyte nuclear factor 4-alpha (Homo sapiens) (UniProt P41235); experiment: ATG_HNF4a_TRANS: Attagene TRANS-FACTORIAL HepG2 Assay for human Hepatocyte Nuclear Factor 4 alpha (HNF4a) (AID 2282982); conditions: HepG2 HNF4a transactivation reporter, mRNA readout
Chain of Hepatocyte nuclear factor 4-alpha (Homo sapiens) (P41235 whole entry, looked up, the tested form may be a part): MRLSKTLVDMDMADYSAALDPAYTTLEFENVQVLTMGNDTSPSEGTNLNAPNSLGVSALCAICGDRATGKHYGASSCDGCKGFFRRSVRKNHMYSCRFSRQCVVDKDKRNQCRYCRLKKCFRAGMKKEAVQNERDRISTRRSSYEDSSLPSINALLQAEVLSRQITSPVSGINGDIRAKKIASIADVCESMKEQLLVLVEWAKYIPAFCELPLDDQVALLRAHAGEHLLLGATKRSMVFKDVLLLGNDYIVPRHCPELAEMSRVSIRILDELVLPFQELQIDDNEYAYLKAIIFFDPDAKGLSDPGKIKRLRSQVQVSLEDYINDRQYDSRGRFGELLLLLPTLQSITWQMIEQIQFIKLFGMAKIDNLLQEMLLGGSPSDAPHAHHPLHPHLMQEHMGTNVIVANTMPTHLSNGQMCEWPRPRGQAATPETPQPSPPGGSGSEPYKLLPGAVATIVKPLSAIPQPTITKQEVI
In short: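 Gain-of-signal mRNA induction, relative to DMSO vehicle, was read after 24 h compound treatment of HepG2 cells bearing transfected GAL4-UAS reporters. Detection used RT-PCR, 6-FAM primer extension and capillary electrophoresis.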

[4] = ATG_M_06_TRANS: Attagene TRANS-FACTORIAL HepG2 Assay for M06 Transcription Factor (Internal Marker) (AID 2282983); conditions: HepG2 Attagene TRANS M06 internal marker reporter
In short: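 Cells: HepG2, transient multi-reporter transfection. Exposure: 24 h. Detection: RT-PCR, 6-FAM labelling, HpaI digestion (2 h, 37 °C), capillary electrophoresis. Baseline: DMSO.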

[5] = ATG_M_32_TRANS: Attagene TRANS-FACTORIAL HepG2 Assay for M32 Transcription Factor (Internal Marker) (AID 2282984); conditions: HepG2 Attagene TRANS M32 internal marker reporter;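 also: transcript level of a background control reporter unit measured by RT-PCR and capillary electrophoresis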
In short: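 Capillary electrophoresis of 6-FAM-labelled reporter fragments gives the signal; data fitted for gain over DMSO negative control. Source: HepG2 cells bearing transient multiple reporter transcription units, 24 h exposure.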

[6] = biological target: Nuclear receptor subfamily 4 group A member 2 (Homo sapiens) (UniProt P43354); experiment: ATG_NURR1_TRANS: Attagene TRANS-FACTORIAL HepG2 Assay for human Nuclear Receptor Related Protein 1 (NURR1) (AID 2282985); conditions: HepG2 Attagene TRANS reporter, mRNA readout
Chain of Nuclear receptor subfamily 4 group A member 2 (Homo sapiens) (P43354 whole entry, looked up): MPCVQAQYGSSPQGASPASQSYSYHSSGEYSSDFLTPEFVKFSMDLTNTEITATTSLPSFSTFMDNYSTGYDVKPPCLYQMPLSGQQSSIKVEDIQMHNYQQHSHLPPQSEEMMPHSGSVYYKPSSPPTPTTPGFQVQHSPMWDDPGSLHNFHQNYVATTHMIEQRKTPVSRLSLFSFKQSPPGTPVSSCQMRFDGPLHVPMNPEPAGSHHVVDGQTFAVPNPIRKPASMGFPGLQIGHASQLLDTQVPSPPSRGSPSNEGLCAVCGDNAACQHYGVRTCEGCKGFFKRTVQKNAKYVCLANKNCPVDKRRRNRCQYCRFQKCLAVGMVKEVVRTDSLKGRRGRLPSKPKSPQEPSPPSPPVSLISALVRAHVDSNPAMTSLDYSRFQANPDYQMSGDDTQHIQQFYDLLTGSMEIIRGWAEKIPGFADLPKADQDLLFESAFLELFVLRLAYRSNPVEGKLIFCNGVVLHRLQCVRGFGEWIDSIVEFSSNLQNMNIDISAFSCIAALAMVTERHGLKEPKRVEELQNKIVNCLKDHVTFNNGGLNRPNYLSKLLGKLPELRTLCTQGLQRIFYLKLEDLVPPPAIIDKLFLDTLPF
In short: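 HepG2 / transient MRTU transfection / 24 h compound exposure / RT-PCR + CE fluorescence of reporter mRNA / gain-of-signal vs DMSO.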

[7] = biological target: Nuclear respiratory factor 1 (Homo sapiens) (UniProt Q16656); experiment: ATG_NRF1_CIS: Attagene CIS-FACTORIAL HepG2 Assay for human Nuclear Respiratory Factor 1 (NRF1) Orphan Gene (AID 2282987; active = hit-call score of the fitted dose curve at least 0.9, where 1 is the maximum; inactive = score below 0.9); conditions: HepG2 NRF1 cis-element reporter, Attagene multiplex; actives raise or lower the signal
Chain of Nuclear respiratory factor 1 (Homo sapiens) (Q16656 whole entry, looked up): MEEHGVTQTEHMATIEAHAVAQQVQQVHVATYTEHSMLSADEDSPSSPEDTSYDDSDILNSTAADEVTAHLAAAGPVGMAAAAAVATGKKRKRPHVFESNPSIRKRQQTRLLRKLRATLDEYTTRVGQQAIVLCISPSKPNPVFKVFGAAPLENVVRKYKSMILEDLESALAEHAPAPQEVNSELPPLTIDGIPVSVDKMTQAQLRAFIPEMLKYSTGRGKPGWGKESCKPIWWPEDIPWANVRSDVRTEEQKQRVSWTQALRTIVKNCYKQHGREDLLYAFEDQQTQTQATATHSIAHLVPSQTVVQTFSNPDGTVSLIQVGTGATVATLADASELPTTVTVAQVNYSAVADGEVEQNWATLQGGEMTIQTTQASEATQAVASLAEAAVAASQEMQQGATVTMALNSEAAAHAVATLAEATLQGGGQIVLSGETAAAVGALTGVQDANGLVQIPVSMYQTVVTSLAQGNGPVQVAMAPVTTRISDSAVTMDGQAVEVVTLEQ
In short: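 HepG2 cells transiently transfected with multiple reporter transcription units under cis-regulatory promoter control, so endogenous transcription-factor activity is read. After 24 h compound exposure, reporter mRNA quantified by RT-PCR, fluorescent labelling, HpaI digestion and capillary electrophoresis; bidirectional fitting versus DMSO.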

[8] = biological target: Transcriptional activator Myb (Homo sapiens) (UniProt P10242); experiment: ATG_Myb_CIS: Attagene CIS-FACTORIAL HepG2 Assay for human Myeloblastosis (Myb) Proto-Oncogene Transcription Factor (AID 2282986; active = hit-call score of the fitted dose curve at least 0.9, where 1 is the maximum; inactive = score below 0.9); conditions: HepG2 Attagene CIS-FACTORIAL Myb reporter transcription; actives raise or lower the signal
Chain of Transcriptional activator Myb (Homo sapiens) (P10242 whole entry, looked up): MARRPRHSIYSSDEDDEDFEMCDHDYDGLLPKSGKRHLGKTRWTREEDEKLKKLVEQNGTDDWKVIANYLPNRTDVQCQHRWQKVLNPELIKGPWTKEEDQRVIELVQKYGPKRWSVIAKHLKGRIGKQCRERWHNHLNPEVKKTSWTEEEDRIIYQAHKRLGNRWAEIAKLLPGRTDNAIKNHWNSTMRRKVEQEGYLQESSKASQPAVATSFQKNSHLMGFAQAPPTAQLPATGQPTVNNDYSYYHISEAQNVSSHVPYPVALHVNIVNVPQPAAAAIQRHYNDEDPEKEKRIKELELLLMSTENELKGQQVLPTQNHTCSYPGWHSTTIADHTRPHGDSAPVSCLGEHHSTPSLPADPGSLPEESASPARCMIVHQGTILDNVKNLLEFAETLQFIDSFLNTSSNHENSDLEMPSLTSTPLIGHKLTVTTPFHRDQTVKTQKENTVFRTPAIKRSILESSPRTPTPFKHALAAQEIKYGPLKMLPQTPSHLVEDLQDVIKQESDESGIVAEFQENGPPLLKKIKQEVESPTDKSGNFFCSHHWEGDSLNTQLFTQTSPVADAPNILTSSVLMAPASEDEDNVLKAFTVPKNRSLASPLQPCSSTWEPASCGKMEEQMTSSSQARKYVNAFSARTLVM
In short: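 HepG2 cells were transiently transfected with cis-regulated multiple reporter transcription units reflecting endogenous Myb activity, then exposed to compound for 24 hours. Reporter mRNA was measured by RT-PCR with capillary electrophoresis; bidirectional fitting versus DMSO baseline.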

[9] = biological target: Oxysterols receptor LXR-alpha (Homo sapiens) (UniProt Q13133); experiment: ATG_LXRa_TRANS: Attagene TRANS-FACTORIAL HepG2 Assay for human Liver X Receptor alpha (LXRa) (AID 2282980); conditions: HepG2 Attagene TRANS reporter, LXRa transactivation
Chain of Oxysterols receptor LXR-alpha (Homo sapiens) (Q13133 whole entry, looked up, the tested form may be a part): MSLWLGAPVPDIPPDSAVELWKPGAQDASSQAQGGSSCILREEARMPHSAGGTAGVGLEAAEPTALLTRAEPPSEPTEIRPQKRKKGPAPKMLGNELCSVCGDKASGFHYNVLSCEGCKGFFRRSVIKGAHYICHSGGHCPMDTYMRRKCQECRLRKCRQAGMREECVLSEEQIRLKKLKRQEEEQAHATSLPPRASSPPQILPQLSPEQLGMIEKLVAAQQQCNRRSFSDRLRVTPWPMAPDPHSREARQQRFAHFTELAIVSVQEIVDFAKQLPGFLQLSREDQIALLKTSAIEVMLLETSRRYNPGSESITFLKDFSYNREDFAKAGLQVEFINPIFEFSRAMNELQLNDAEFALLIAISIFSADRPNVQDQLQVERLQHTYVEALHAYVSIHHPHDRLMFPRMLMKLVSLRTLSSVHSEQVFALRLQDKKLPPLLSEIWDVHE
In short: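 Chemical-induced reporter mRNA measured by RT-PCR with fluorescent labelling and capillary electrophoresis after 24 h dosing of transiently transfected HepG2 cells expressing exogenous NR-Gal4 chimeras; increases scored against DMSO baseline.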

Structure (SMILES)	outcome [1]	outcome [2]	outcome [3]	outcome [4]	outcome [5]	outcome [6]	outcome [7]	outcome [8]	outcome [9]	AC50 [6]	AC50 [7]
O=C(O)CCCCCCCCCC(=O)O	inactive	inactive	inactive	inactive	inactive	inactive	inactive				
O=C(Oc1ccccc1)c1ccc2ccccc2c1O	inactive	inactive	inactive	inactive		inactive	inactive				
O=C1Nc2ccccc2C1(c1ccc(O)cc1)c1ccc(O)cc1	inactive	inactive		inactive	inactive		inactive	inactive			
CCOC(=O)CC(C(C)=O)C(C)=O	inactive		inactive				inactive	inactive	inactive		
O=P(O)(O)Oc1ccccc1	inactive	inactive	inactive	inactive				inactive			
NC(CO)(CO)CO	inactive	inactive	inactive	inactive	inactive	inactive	inactive	inactive			
CC(=O)Nc1nnc(S(N)(=O)=O)s1	inactive	inactive		inactive	inactive		inactive	inactive			
COC(=O)/C=C\C(=O)O	inactive	inactive	inactive	inactive			inactive				
FC(F)(F)C(=NOCC1OCCO1)c1ccc(Cl)cc1	inactive	inactive		inactive	inactive		inactive	inactive		100 µM (active)	
Cc1cc(C)c(C(=O)O)c(C)c1	inactive	inactive		inactive			inactive	inactive			
C=CC(=O)OCCOC1C2CCC1C1CC=CC12 (stereo not drawn)	inactive	inactive				inactive	inactive	inactive			
CC(C)(Oc1ccc(C2CC2(Cl)Cl)cc1)C(=O)O (stereo not drawn)	inactive			inactive	inactive		inactive	inactive	inactive		
CC1(C)S[C@@H]2[C@H](NC(=O)COc3ccccc3)C(=O)N2[C@H]1C(=O)O	inactive		inactive				inactive	inactive	inactive		
NNC(=O)c1cccc(C(=O)NN)c1	inactive	inactive	inactive	inactive	inactive		inactive	inactive			
CNC(=S)N(C)C	inactive	inactive	inactive				inactive	inactive			
O=C(O)CC(C(=O)O)C(CC(=O)O)C(=O)O (stereo not drawn)	inactive	inactive		inactive	inactive		inactive	inactive			
COCCOCCOCCOCCOC	inactive	inactive	inactive	inactive			inactive	inactive			

Structure (SMILES)	outcome [1]	outcome [2]	outcome [3]	outcome [4]	outcome [5]	outcome [6]	outcome [7]	outcome [8]	outcome [9]	AC50 [6]	AC50 [7]
O=C(c1ccc(O)cc1)c1ccc(O)cc1O	inactive			inactive	inactive	inactive	inactive	inactive	inactive		
CC1=NC(C)OC1C (stereo not drawn)	inactive	inactive	inactive		inactive	inactive	inactive	inactive			
O=C1CCCC1	inactive	inactive			inactive	inactive	inactive	inactive			
CCC(=O)Oc1ccc(/C(CC)=C(\CC)c2ccc(OC(=O)CC)cc2)cc1	inactive	inactive	inactive	inactive				inactive		26.1 µM (active)	26.9 µM (active)
O=C1CCC(=O)N1Cl	inactive	inactive	inactive	inactive		inactive	inactive	inactive			
CCOC(=O)c1ccc(N(C)C)cc1	inactive	inactive	inactive		inactive	inactive	inactive	inactive			
CC(C)(C)c1n[nH]c(=O)n(N)c1=O	inactive	inactive	inactive	inactive				inactive			
N=c1ccn2c(n1)O[C@H]1[C@H](O)[C@@H](CO)O[C@H]12	inactive	inactive	inactive		inactive		inactive	inactive			
CC(=O)OC(C)C	inactive			inactive		inactive	inactive	inactive	inactive		
CC(=O)c1ccc2c(c1)CCCC2	inactive	inactive			inactive		inactive	inactive			
c1ccc(CCCc2ccncc2)cc1	inactive	inactive	inactive	inactive	inactive	inactive	inactive	inactive			
CC(C)CCCCCOC(=O)CCS	inactive	inactive	inactive		inactive		inactive	inactive			
O=S(=O)(O)c1ccccc1C=Cc1ccc(-c2ccc(C=Cc3ccccc3S(=O)(=O)O)cc2)cc1	inactive				inactive	inactive	inactive	inactive	inactive		
C=CC(C)(CCC=C(C)C)OC(=O)C(C)C (stereo not drawn)	inactive			inactive		inactive	inactive	inactive	inactive		
CC(C)c1ccc(C=O)cc1	inactive	inactive	inactive	inactive	inactive	inactive	inactive	inactive			
CC(C)c1ccc(C#N)cc1	inactive						inactive	inactive	inactive		
C[Si](C)O[Si](C)(C)O[Si](C)(C)O[Si](C)C	inactive	inactive		inactive	inactive	inactive	inactive	inactive			
